# From PubChem
# Bead autofluor = flagged as autofluorescent in microsphere protease counterscreen; compound autofluorescence counterscreen, microsphere flow cytometry; stronger effect = higher value; fluorescence intensity (test concentration not listed); hit rate 3.1% among 360,000; AID 624483; in the data active = fluorescence intensity above about 16000; inconclusive = no clear call, values can overlap the other calls
# BJeLR lethal = kills HRASV12-expressing BJeLR cells. BJeLR (HRASV12) viability, CellTiter-Glo ATP luminescence, 48 h. inhibition, % (test concentration not listed). hit rate 0.17% among 300,000. AID 1554; in the data active = inhibition above about 50%; inconclusive = no clear call, values can overlap the other calls
# BoNT-A LC inh2 = BoNT A light chain protease inhibition | multiplex microsphere protease substrate cleavage, flow cytometry | hit rate 0.17% among 360,000 | inhibition, % at 10 µM; note: plate controls were buffer without enzyme for full effect and enzyme alone for no effect
# Anthrax LF inh2 = inhibitors of Bacillus anthracis lethal factor protease. P15917. multiplex microsphere protease cleavage assay, LF. inhibition, % at 10 µM. hit rate 0.12% among 360,000. AID 588501; note: plate controls were buffer without enzyme for full effect and enzyme alone for no effect
# Target sequence (P15917 whole entry, looked up): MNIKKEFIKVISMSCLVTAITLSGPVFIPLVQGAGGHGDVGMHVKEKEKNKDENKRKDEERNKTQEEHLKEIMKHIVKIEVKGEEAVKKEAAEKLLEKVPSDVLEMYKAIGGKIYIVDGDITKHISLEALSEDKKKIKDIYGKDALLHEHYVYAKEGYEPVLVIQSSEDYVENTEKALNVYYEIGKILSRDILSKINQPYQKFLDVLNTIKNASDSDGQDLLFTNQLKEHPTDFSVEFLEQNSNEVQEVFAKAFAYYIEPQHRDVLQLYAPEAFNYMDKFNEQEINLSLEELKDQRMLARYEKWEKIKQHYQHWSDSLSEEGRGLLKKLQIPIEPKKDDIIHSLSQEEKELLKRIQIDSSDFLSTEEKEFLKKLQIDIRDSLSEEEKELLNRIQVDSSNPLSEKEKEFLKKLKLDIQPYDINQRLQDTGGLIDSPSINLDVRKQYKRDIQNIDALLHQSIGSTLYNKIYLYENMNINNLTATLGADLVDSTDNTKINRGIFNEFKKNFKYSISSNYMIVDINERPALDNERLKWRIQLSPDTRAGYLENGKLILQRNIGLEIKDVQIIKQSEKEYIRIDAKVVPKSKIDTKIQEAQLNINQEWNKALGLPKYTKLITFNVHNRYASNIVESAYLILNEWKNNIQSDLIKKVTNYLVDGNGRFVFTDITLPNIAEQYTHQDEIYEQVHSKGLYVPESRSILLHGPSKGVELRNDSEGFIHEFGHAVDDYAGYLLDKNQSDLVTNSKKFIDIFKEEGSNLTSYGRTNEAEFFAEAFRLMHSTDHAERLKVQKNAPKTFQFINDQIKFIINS
# BH1578 lux ind = quorum light induction in luxS cqsA deficient V. cholerae; V. cholerae BH1578 lux reporter, luminescence, 6 h; activation, % at 18.7 µM; hit rate 0.16% among 350,000; in the data active = activation mostly above about 9.7%, no sharp cut-off; inconclusive = no clear call, values can overlap the other calls; inactive = mostly below about 3.7%
# BoNT F protease = inhibitors of Botulinum neurotoxin F light chain protease; Multiplex microsphere protease cleavage assay, flow cytometry; inhibition, % at 10 µM; hit rate 0.22% among 360,000; AID 588497; in the data active = inhibition above about 35%, passing the limit was not always enough; inconclusive = no clear call, values can overlap the other calls; note: plate controls were buffer without enzyme for full effect and enzyme alone for no effect
# Starred values were filed as active, the others as inactive; i = inactive; u = inconclusive; x = no result given. An excerpt weighted towards active compounds, which were near 3.7% of everything screened. Cut-off read from the data, not from the text of the source, unless noted: active = inhibition above about 30%; inconclusive = no clear call, values can overlap the other calls; inactive = below that.
SMILES,Bead autofluor,BJeLR lethal,BoNT-A LC inh2,Anthrax LF inh2,BH1578 lux ind,BoNT F protease
Cc1cccc(C(=O)NCCN2CCCC2)c1,20070*,4,-1,-2,-2,0
COc1ccc(NC(=O)C(CC(=O)O)Cc2ccccc2)cc1 (configuration not stated),22396*,3,2,4,i,3
COc1cc(C2NC(=S)NC(c3ccccc3)=C2C(C)=O)cc(Cl)c1OCC(=O)O (configuration not stated),23312*,-9,0,1,-1,-1
CC(=O)Nc1cccc(NC(=O)CCCC(=O)O)c1,18707*,3,u,1,i,3
Cc1cc2cc(CNC(=S)NCc3ccccc3)ccc2n1C,2043,-2,45*,-80,2,-120
OC(c1cccc(Cl)c1)c1nc(-c2ccc(Cl)cc2)cs1 (configuration not stated),3308,x,-1,-4,0,-11
CCOC(=O)c1cccc(NC(=O)CN(c2ccc(OC)cc2)S(=O)(=O)c2c(C)noc2C)c1,20239*,0,0,-2,0,-2
Cc1cccc(NC(=O)c2ccc(N3CCCCC3)c([N+](=O)[O-])c2)n1,24725*,12,u,-3,-1,-7
Cc1ccc(C2CC(c3ccccc3C)n3nc(N)nc3N2)cc1 (configuration not stated),6185,0,0,-8,0,-2
O/N=C(/c1ccccc1)c1cc2cc(Br)cc(Br)c2o1,3708,-1,0,30*,i,10
CCCCNC(=O)CSc1nc2ccccc2c(=O)n1CCNC(C)=O,9968,-3,-2,-3,x,-9
COc1ccc(CNCCC2(O)CC(C)N(C)CC2C)cc1OC (configuration not stated),3229,0,-4,6,1,u
O=C(c1ccco1)N(Cc1ccccc1)Cc1ccccn1,4229,7,0,-5,0,2
Cc1sc2ncnc(SCC(=O)NC3CCCC3)c2c1C,4274,0,1,-5,2,4
Cc1cc(=O)oc(C)c1C(=O)NCCCN1C(C)CCCC1C (configuration not stated),24271*,-1,-2,-2,-1,-2
COc1ccc(/C=C2\COc3ccccc3C2=O)c(OC)c1,3855,-3,-3,3,2,-17
O=C1NC[C@H](CCCCN2C[C@H](Cc3ccc(O)cc3)N(CC3CCCCC3)C(=O)C2=O)N(Cc2ccccc2)C1=O,5523,x,0,2,x,6
COc1cccc(C(=O)N(Cc2nc(-c3ccc(C)cc3)no2)C(C)C)c1,23492*,-7,u,-3,-1,-1
CCNc1cc(Cl)nc(SC)n1,4648,4,0,1,i,1
COC(=O)c1ccc2nc(-c3ccco3)c(Cc3cccc(F)c3)n2c1,5893,x,3,0,x,4
Cc1ccc(C)c(NC(=O)c2ccccn2)c1,20724*,10,u,0,i,0
O=C(CCC1CC(=O)Nc2ccccc21)NCc1ccc(F)cc1 (configuration not stated),18975*,-11,2,1,2,3
CC(O)(CS(=O)(=O)c1cccc(C(F)(F)F)c1)C(=O)Nc1cccc(C(F)(F)F)c1 (configuration not stated),10906,1,1,-4,1,-4
FC(F)(F)c1cccc(N2CCN(Cc3cccnc3)CC2)c1,16207*,-14,1,-1,-3,4
O=C(COC(=O)c1ccc2c(c1)OCCO2)NCc1ccc(Cl)cc1,3794,x,0,-6,-1,-2
SMILES,Bead autofluor,BJeLR lethal,BoNT-A LC inh2,Anthrax LF inh2,BH1578 lux ind,BoNT F protease
CCc1nc2ccc(C(=O)N3CCN(S(=O)(=O)CC)CC3)cn2c1N(CC)CCN(C)C,4033,x,0,1,-1,2
COC(=O)[C@]12CCCCC=C1N(CCC1=CCCCC1)C(=O)[C@H](CC(=O)N1CCCC1)C2,5710,x,-1,-2,x,0
OCCNc1ncnc2c1ncn2[C@H]1CN(Cc2ccncc2)C[C@@H](CO)O1,4063,x,0,-5,i,-7
CC1(C(=O)NS(=O)(=O)c2ccccc2Cl)CCN1C(=O)COc1ccc(Cl)cc1 (configuration not stated),3493,x,0,-3,-1,3
O=C(Cn1ncc2ccccc2c1=O)Nc1cccc(C(F)(F)F)c1,3084,x,0,-5,-1,1
Cc1ccc(C)c(S(=O)(=O)Nc2ccc(O)cc2)c1,9525,8,0,4,i,3
CN1CCN(S(=O)(=O)Cc2ccc(Cl)cc2)CC1,3510,4,5,u,0,36*
CCOC(=O)C1=C(CSc2nccn2C)NC(=O)NC1c1cc(C)ccc1C (configuration not stated),16485*,5,u,2,0,-3
CC(C)CCN1C(=O)CCC1(C)C(=O)NC1CCCCCCC1 (configuration not stated),23125*,1,0,-1,0,-1
CCOC(=O)C1=C(O)CSC1=Nc1ccccc1,x,0,x,x,-8,x
CSc1ccc(CNC(=O)C2(C)CCCN2CC(C)C)cc1 (configuration not stated),5149,x,0,-1,0,-3
Cc1nc2ccccn2c1-c1csc(Nc2cccc(O)c2)n1,4292,55*,-1,-7,0,-6
CC(C)NC(=O)Cn1c(SCC(=O)N2CCc3ccccc3C2)nc2ccccc21,20580*,-13,-3,-1,i,-7
COc1cccc(NC(=O)CSCC(=O)Nc2ccccc2)c1,2668,-3,1,-2,0,3
COc1cc(NC(=O)c2cc(-c3cccnc3)nc3ccc(Br)cc23)cc(OC)c1,4404,0,2,-6,3,-3
CCOc1ccccc1N1CCN(Cc2ccc(OC)c(OC)c2OC)CC1,21368*,17,u,-4,i,5
Cc1oc2c(C)c(O)ccc2c(=O)c1-c1ccc2ccccc2n1,19935*,0,2,1,0,2
CN(CC(=O)NC1CCN(Cc2ccccc2)CC1)S(=O)(=O)c1ccc(Br)s1,3897,-5,2,2,0,8
COc1cc(N(C(=O)Cc2cccs2)C(C(=O)NC2CCCCC2)c2cccc(OC)c2OC)ccc1-n1cnnn1 (configuration not stated),2140,-6,0,0,0,1
COc1ccc(-c2ccnc(SCC(=O)c3ccc(OC)c(OC)c3)n2)cc1,2048,-11,-1,0,-1,-11
COc1cc(C(c2c(C)[nH][nH]c2=O)c2c(C)[nH][nH]c2=O)ccc1OCc1ccc([N+](=O)[O-])cc1,21766*,-6,3,1,i,-1
CNC(=S)N1N=C(c2ccc(Br)cc2)CC1c1ccc(Br)cc1 (configuration not stated),21159*,-4,0,-3,-6,-4
